PubChem BioAssay (Tox21)
Records with an inconclusive call do not appear. Activity calls are given as the source filed them. Unless noted, calls follow the shape of the dose curve; as a rule, active = well fitted curve in the direction sought with a large enough effect in the repeat runs; inconclusive = weak or mixed curves; inactive = no such curve, though single readings can be large; an effect the other way counts as inactive or inconclusive.

Assays:
[1] = qHTS assay to identify small molecule agonists of the estrogen receptor alpha (ER-alpha) signaling pathway in the presence of an antagonist - cell viability counter screen (AID 1259386);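 also: cells exposed to compounds for 22 h at 37 °C before the viability read; nearly all actives have a fitted effect of over 30% in size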; also: potency is read from the fitted curve at half-maximal effect
Outline: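 Steps: 5-day stripped-FBS culture; seed and incubate 24hr; add ICI-182,780 (10.0nM final); pin 15-point compound titration; incubate 22hr at 37C; add CellTiter-Fluor at 21hr; read fluorescence.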

[2] = molecular target: Progesterone receptor (Homo sapiens) (UniProt P06401); experiment: qHTS assay to identify small molecule agonists of the progesterone receptor (PR) signaling pathway (AID 1346784; calls by dose curve; also: nearly all actives have a fitted effect of over 30% in size; also: potency is read from the fitted curve at half-maximal effect)
Chain of Progesterone receptor (Homo sapiens) (P06401 whole entry, looked up): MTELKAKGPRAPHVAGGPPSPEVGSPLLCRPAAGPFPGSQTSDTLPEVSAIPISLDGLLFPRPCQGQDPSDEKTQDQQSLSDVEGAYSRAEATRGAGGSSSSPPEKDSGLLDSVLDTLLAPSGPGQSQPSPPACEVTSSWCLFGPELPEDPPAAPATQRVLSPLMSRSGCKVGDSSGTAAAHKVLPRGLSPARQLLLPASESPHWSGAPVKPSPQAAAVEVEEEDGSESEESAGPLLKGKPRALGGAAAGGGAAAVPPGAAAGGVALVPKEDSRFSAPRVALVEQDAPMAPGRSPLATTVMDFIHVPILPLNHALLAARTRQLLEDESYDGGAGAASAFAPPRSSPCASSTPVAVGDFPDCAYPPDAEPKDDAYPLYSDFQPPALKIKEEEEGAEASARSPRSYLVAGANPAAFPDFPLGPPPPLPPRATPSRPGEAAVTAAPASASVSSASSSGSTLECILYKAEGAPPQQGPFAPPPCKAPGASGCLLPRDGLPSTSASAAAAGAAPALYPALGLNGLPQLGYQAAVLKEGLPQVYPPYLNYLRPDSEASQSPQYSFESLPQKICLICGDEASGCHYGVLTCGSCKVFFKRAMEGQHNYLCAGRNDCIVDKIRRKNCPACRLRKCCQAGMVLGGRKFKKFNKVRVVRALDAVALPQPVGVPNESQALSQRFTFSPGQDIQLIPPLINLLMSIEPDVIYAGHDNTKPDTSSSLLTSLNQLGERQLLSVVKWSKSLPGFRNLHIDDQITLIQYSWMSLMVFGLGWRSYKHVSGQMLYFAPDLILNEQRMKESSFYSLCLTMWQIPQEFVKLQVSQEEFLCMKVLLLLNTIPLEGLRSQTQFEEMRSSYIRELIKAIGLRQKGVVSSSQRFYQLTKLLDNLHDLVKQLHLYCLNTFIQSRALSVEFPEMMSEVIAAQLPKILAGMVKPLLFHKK
Outline: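 Reporter assay, GripTite PR-UAS-bla HEK 293T cells: 16 hr exposure to DMSO-dissolved compounds at 37C, 5% CO2, in steroid-depleted (2% charcoal-stripped FBS) medium; beta-lactamase measured by FRET fluorescence.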

[3] = qHTS assay to identify small molecule antagonists of the progesterone receptor (PR) signaling pathway - cell viability counter screen (AID 1346798); also: series mostly up to about 92 µM; nearly all actives have a fitted effect of over 50% in size
Outline: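 In the same plates used for the beta-lactamase readout, cell viability of compound- and R5020-treated PR-UAS-bla HEK293T cells (16 hr, 37C) was assessed by CellTiter-Glo luminescence.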

[4] = qHTS assay to identify small molecule agonists of the progesterone receptor (PR) signaling pathway - cell viability counter screen (AID 1346799; calls by dose curve; also: nearly all actives have a fitted effect of over 45% in size)
Outline: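 Multiplexed viability read: CellTiter-Glo luminescence, 30 min RT, following LiveBLAzer FRET measurement on PR-UAS-bla HEK293T cells exposed to compounds 16 hr.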

[5] = qHTS assay to identify small molecule antagonists of the TGF-beta/Smad signaling pathway - cell viability counter screen (AID 1346824); also: nearly all actives have a fitted effect of over 50% in size
Outline: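 SBE-bla HEK 293T cells, incubated overnight, then compound plus 0.25 ng/mL TGF-beta1 (stock added) for 5 hr at 37 C. Viability was read in the same wells by CellTiter-Glo luminescence after 30 min at room temperature.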

[6] = qHTS assay to identify small molecule agonists of the TGF-beta/Smad signaling pathway - cell viability counter screen (AID 1346829); also: top concentration of the series differs between compounds; nearly all actives have a fitted effect of over 45% in size
Outline: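 Cytotoxicity counter screen: CellTiter-Glo luminescence (30 min, room temperature) measured in the SBE-bla HEK 293T reporter wells after 5 hr compound treatment at 37 C and the 2 hr substrate step.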

[7] = qHTS assay to identify small molecule agonists of the TGF-beta/Smad signaling pathway (AID 1346859; active = well fitted activation curve with a large enough effect in the signal ratio in the repeat runs, not every such curve was filed as active; the % refers to the signal ratio; also: series mostly up to about 77 µM)
Outline: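 Screening used HEK 293T SBE-bla cells at 4,000/well. Test agents: 5 hr, 37 C. Detection: FRET substrate, 2 hr RT, then excitation 405 nm with emissions at 460 and 530 nm.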

[8] = Human pregnane X receptor (PXR) small molecule agonists, qHTS cell viability counter screen (AID 1346977); also: nearly all actives have a fitted effect of over 50% in size; also: potency is read from the fitted curve at half-maximal effect
Outline: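 In each well, the PXR reporter HepG2 line was checked for viability: CellTiter-Fluor reagent added 23hr post-dosing, fluorescence read after 1hr incubation at 37C.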

[9] = Caspase-3/7 induction in HepG2 cells by small molecules, qHTS assay (AID 1346978); also: nearly all actives have a fitted effect of over 15% in size
Outline: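 Wild-type HepG2 cells, 2,000/well, settled 5 hr at 37 C and 5% CO2, then compound-treated for 17 hr; caspase-3/7 activity read by luminescent Caspase-Glo 3/7 after 30 min at room temperature.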

[10] = Caspase-3/7 induction in CHO-K1 cells by small molecules, qHTS cell viability counter screen (AID 1346979); also: nearly all actives have a fitted effect of over 35% in size; also: potency is read from the fitted curve at half-maximal effect
Outline: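 Following a 5hr settling period, CHO-K1 cells at 1,500 per well received DMSO-dissolved compounds. Cell viability was quantified 16hr later by CellTiter-Fluor fluorescence, measured after 1hr with reagent at 37C.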

[11] = Caspase-3/7 induction in HepG2 cells by small molecules, qHTS cell viability counter screen (AID 1346981); also: series mostly up to about 92 µM; nearly all actives have a fitted effect of over 30% in size
Outline: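 The parent HepG2 line is plated at 2,000 cells per well and rested 5 hr before compound pinning from DMSO stocks. Following a 16-hr treatment at 37 C, a fluorogenic live-cell substrate (CellTiter-Fluor) reports viability after 1 hr.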

[12] = molecular target: Nuclear receptor subfamily 1 group I member 2 (Homo sapiens) (UniProt O75469); experiment: Human pregnane X receptor (PXR) small molecule agonists, qHTS assay (AID 1346982); also: nearly all actives have a fitted effect of over 35% in size; also: potency is read from the fitted curve at half-maximal effect
Chain of Nuclear receptor subfamily 1 group I member 2 (Homo sapiens) (O75469 whole entry, looked up): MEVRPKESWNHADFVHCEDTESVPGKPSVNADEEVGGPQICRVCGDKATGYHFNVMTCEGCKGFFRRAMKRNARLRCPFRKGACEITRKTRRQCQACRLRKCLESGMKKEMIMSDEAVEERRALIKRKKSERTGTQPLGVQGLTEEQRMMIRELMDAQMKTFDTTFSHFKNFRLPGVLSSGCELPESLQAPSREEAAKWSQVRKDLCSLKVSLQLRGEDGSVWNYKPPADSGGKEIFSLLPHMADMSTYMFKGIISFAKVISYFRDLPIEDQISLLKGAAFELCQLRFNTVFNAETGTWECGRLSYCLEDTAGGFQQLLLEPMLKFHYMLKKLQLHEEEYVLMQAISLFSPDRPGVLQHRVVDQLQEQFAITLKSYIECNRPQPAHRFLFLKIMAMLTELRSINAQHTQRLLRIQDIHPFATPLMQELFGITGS
Outline: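 After plating in 5% charcoal-stripped FBS and a 5 hr rest, PXR-Luc HepG2 cells received compounds in DMSO. Following 24 hr at 37 C, ONE-Glo was added and light output read.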

[13] = molecular target: Acetylcholinesterase (Homo sapiens) (UniProt P22303); experiment: Acetylcholinesterase (AChE) small molecule antagonists: colormetric cell-based qHTS assay (AID 1347395; calls by dose curve; also: nearly all actives have a fitted effect of over 30% in size)
Chain of Acetylcholinesterase (Homo sapiens) (P22303 whole entry, looked up): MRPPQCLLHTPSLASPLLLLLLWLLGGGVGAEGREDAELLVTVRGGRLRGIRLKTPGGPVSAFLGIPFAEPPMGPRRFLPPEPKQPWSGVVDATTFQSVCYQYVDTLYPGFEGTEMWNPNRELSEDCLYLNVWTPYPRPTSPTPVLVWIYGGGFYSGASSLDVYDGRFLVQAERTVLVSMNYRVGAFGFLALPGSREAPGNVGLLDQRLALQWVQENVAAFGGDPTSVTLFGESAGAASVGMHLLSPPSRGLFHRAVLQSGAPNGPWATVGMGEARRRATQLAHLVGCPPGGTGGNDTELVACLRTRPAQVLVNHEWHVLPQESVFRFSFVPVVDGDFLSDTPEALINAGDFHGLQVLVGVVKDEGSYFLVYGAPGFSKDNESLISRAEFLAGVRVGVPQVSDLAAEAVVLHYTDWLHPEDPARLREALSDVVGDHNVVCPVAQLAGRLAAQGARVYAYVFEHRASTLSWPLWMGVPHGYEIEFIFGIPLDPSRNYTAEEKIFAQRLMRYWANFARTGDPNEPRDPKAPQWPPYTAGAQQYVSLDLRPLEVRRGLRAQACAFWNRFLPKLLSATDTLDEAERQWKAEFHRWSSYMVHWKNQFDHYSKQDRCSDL
Outline: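 After overnight attachment at 37 C, SH-SY5Y cells get 30 min compound exposure; detection cocktail (acetylthiocholine, DTNB) then incubates 90 min at 37 C, and absorbance reflects AChE-generated thiocholine.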

[14] = molecular target: Thyrotropin-releasing hormone receptor (Homo sapiens) (UniProt P34981); experiment: qHTS assay to identify small molecule antagonists of the thyrotropin-releasing hormone receptor (TRHR) signaling pathway (AID 1346877; active = well fitted inhibition curve with a large enough effect in the repeat runs, not every such curve was filed as active; also: series mostly up to about 51 µM)
Chain of Thyrotropin-releasing hormone receptor (Homo sapiens) (P34981 whole entry, looked up): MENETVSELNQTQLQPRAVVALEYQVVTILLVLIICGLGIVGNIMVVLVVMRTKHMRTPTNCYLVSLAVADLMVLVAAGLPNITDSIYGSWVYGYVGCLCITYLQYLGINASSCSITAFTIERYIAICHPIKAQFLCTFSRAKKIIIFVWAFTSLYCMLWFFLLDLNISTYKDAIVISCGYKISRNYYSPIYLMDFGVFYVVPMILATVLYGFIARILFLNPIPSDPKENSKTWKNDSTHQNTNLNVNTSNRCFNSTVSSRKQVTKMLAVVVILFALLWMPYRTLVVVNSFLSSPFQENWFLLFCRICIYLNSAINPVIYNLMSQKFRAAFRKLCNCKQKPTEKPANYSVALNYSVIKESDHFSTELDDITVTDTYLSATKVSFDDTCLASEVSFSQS
Outline: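 Human TRHR in HEK293 cells; inhibition of the intracellular calcium rise triggered by 1 nM TRH was followed by fluorescence over 3 min. Compounds were run at 15 concentrations, three replicates each.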

[15] = molecular target: Thyrotropin-releasing hormone receptor (Homo sapiens) (UniProt P34981); experiment: qHTS assay to identify small molecule agonists of the thyrotropin-releasing hormone receptor (TRHR) signaling pathway (AID 1346891; calls by dose curve; also: series mostly up to about 58 µM)
Outline: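 Readout was intracellular calcium fluorescence in TRHR-Hek293 cells. Cells were incubated 18 h, dye-loaded 2 h at 37 °C, and treated with compound in agonist mode.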

[16] = Caspase-3/7 induction in CHO-K1 cells by small molecules, qHTS assay (AID 1346980); also: nearly all actives have a fitted effect of over 15% in size
Outline: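 Wild-type CHO-K1 cells exposed to compounds for 17hr at 37 C, 5% CO2. Caspase-3/7 activity then measured by Caspase-Glo 3/7 luminescence after 30min at room temperature.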

[17] = molecular target: Progesterone receptor (Homo sapiens) (UniProt P06401); experiment: qHTS assay to identify small molecule antagonists of the progesterone receptor (PR) signaling pathway (AID 1346795; active = well fitted inhibition curve with a large enough effect in the signal ratio in the repeat runs, not every such curve was filed as active; the % refers to the signal ratio)
Outline: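 Stimulus R5020 at 1 nM final; cells HEK293T PR-UAS-bla; medium with 2% charcoal-stripped FBS; compound exposure 16 hr at 37C, 5% CO2; detection by FRET beta-lactamase substrate, 2 hr, room temperature.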

[18] = molecular target: Nuclear receptor subfamily 1 group I member 2 (Rattus norvegicus) (UniProt Q9R1A7); experiment: Rat pregnane X receptor (rPXR) activation by small molecules, qHTS assay (AID 1346983); conditions: rPXR luciferase reporter cells, One-Glo luminescence, 24 h; max activation: active compounds read high; also: nearly all actives have a fitted effect of over 20% in size
Chain of Nuclear receptor subfamily 1 group I member 2 (Rattus norvegicus) (Q9R1A7 whole entry, looked up): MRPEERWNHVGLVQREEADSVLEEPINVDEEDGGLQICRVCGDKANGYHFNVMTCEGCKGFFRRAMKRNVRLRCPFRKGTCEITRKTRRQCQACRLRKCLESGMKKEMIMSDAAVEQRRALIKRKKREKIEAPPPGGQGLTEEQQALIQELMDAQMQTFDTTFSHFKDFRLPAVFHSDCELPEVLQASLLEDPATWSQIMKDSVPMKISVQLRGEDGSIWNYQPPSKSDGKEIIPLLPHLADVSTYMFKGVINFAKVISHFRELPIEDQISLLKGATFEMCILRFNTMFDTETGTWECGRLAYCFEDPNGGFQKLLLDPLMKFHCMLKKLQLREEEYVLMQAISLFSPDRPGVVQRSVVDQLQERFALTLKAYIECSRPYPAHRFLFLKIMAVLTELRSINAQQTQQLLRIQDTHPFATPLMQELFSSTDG
Outline: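 Cell-based rPXR activation assay: rPXR cells, 2,000 per well, rested 5hr at 37 C, then exposed to compounds in DMSO for 24 hr at 37 C. Luciferase activity read by One-Glo luminescence after 30 min at room temperature.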

[19] = molecular target: Nuclear receptor subfamily 1 group I member 2 (Homo sapiens) (UniProt O75469); experiment: CYP3A4 induction through human pregnane X receptor (PXR) by small molecules, qHTS assay (AID 1346984); also: nearly all actives have a fitted effect of over 40% in size
Outline: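 Human PXR activation is tracked via CYP3A4 promoter-luciferase in DPX-2 (HepG2) cells. Compounds treat cells for 24hr at 37C, and luminescence is read after One-Glo.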

[20] = molecular target: Nuclear receptor subfamily 1 group I member 2 (Homo sapiens) (UniProt O75469); experiment: Human pregnane X receptor (PXR) activation by small molecules, qHTS assay (AID 1346985); also: nearly all actives have a fitted effect of over 40% in size
Outline: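 DPX-2 cells (HepG2 co-transfected with a PXR response element and a CYP3A4-promoter luciferase construct) were seeded at 2,000 per well, rested 5 hr at 37C, then exposed to DMSO-dissolved compounds for 24 hr. Activation was read as luciferase luminescence.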
% is scaled to controls: 0 for no effect and ±100 for the full control effect.

COC(=O)C(C)N(C(=O)c1ccco1)c1c(C)cccc1C (configuration not stated)
active: Potency [12] 10.9 µM
inactive: Potency [1] | Potency [2] | Potency [3] | Potency [4] | Potency [5] | Potency [6] | outcome [7] | Potency [8] | Potency [9] | Potency [10] | Potency [11] | Potency [13]

CCC(C)c1cccc(C(C)CC)c1O (configuration not stated)
inactive: Potency [1] | Potency [2] | Potency [3] | Potency [4] | Potency [5] | Potency [6] | outcome [7] | Potency [14] | Potency [15] | Potency [8] | Potency [16] | Potency [12] | Potency [13]

O=P(Cl)(Cl)Cl
inactive: Potency [1] | Potency [2] | Potency [3] | Potency [4] | Potency [5] | Potency [6] | outcome [7] | Potency [15] | Potency [8] | Potency [9] | Potency [10] | Potency [16] | Potency [11] | Potency [12] | Potency [13]

Cc1cnc2c(C(=O)O)c(Cl)ccc2c1
inactive: Potency [1] | Potency [2] | Potency [3] | Potency [4] | Potency [5] | Potency [6] | outcome [7] | Potency [14] | Potency [15] | Potency [8] | Potency [9] | Potency [10] | Potency [16] | Potency [12] | Potency [13]

ClSC(Cl)(Cl)Cl
inactive: Potency [1] | Potency [2] | Potency [3] | Potency [4] | Potency [5] | Potency [6] | outcome [7] | Potency [14] | Potency [15] | Potency [8] | Potency [9] | Potency [10] | Potency [16] | Potency [11] | Potency [12] | Potency [13]

COc1ccc(Cc2nccc3cc(OC)c(OC)cc23)cc1OC
active: Potency [1] 13.3 µM | Potency [8] 9.44 µM | Potency [10] 13.3 µM | Potency [12] 16.8 µM
inactive: Potency [2] | Potency [17] | Potency [5] | Potency [6] | outcome [7] | Potency [15] | Potency [9] | Potency [16] | max activation [18] -16.6% | Potency [19] | Potency [20]

CN
inactive: Potency [1] | Potency [2] | Potency [3] | Potency [4] | Potency [5] | Potency [6] | outcome [7] | Potency [14] | Potency [15] | Potency [8] | Potency [10] | Potency [16] | Potency [11]

CCNc1nc(NC(C)C(C)C)nc(SC)n1 (configuration not stated)
inactive: Potency [1] | Potency [2] | Potency [3] | Potency [4] | Potency [5] | Potency [6] | outcome [7] | Potency [8] | Potency [9] | Potency [10] | Potency [16] | Potency [11] | Potency [13]
active: Potency [12] 30.6 µM

C[C@@H]1CC2=CC(=O)CC[C@@H]2[C@H]2CC[C@@]3(C)[C@@H](CC[C@]3(C)O)[C@@H]21
inactive: Potency [1] | Potency [17] | Potency [5] | Potency [6] | outcome [7] | Potency [8] | Potency [16] | Potency [11] | Potency [12] | Potency [13]
active: Potency [2] 0.0017 µM

N#Cc1ccc(N(CC(N)=O)CC(F)(F)F)cc1C(F)(F)F
inactive: Potency [1] | Potency [2] | Potency [3] | Potency [4] | Potency [5] | Potency [6] | outcome [7] | Potency [14] | Potency [15] | Potency [8] | Potency [9] | Potency [10] | Potency [11] | Potency [12] | Potency [13]

C#CC1(O)CCCCC1
inactive: Potency [1] | Potency [2] | Potency [3] | Potency [4] | Potency [5] | Potency [6] | outcome [7] | Potency [14] | Potency [15] | Potency [9] | Potency [10] | Potency [16] | Potency [12] | Potency [13]

CCCCc1ccccc1
inactive: Potency [1] | Potency [2] | Potency [3] | Potency [4] | Potency [5] | Potency [6] | outcome [7] | Potency [8] | Potency [9] | Potency [10] | Potency [11] | Potency [12] | Potency [13]
